According to PubChem BioAssay (EPA / NIEHS):
The source made the active and inactive calls. The calls were made as follows: active = hit-call score of the fitted dose curve at least 0.9, where 1 is the maximum; inactive = score below 0.9.

The molecules below were run on Cyclin Dependent Kinase Inhibitor 1A (CDKN1A), CDKN1A (gene 1026) (assay: LTEA_HepaRG_CDKN1A: Life Technologies and Expression Analysis (LTEA) Assay for Cyclin Dependent Kinase Inhibitor 1A (CDKN1A) using HepaRG (AID 2283450)). Conditions: mRNA level, 48 h; actives raise or lower the signal.
Summary of the method: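 Expression quantified by Fluidigm qRT-PCR with ACTB, GAPDH and POLR2A normalization, fitted bidirectionally against 0.5% DMSO. Cells: HepaRG, plated 48 h then treated 48 h in serum-free induction medium, top concentration 100 uM with half-log dilutions.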

| SMILES | outcome | AC50 |
| --- | --- | --- |
| O=C(O)Cn1c(=O)n(Cc2ccc(Br)cc2F)c(=O)c2ccc(Cl)cc21 | inactive |  |
| O=c1c(-c2ccc(O)cc2)coc2cc(O)cc(O)c12 | inactive |  |
| Cc1c2ccccc2c(C)c2c1ccc1ccccc12 |  | 35.1 µM (active) |
| CCCCCCCCOC(=O)c1cc(O)c(O)c(O)c1 | inactive |  |
| O=CCCCC=O | inactive |  |
| Cc1cc2c(cc1C(F)(F)F)N(C(=O)Nc1ccc(Oc3cccnc3C)nc1)CC2 | inactive |  |
| CC(C)(C)c1cc(/C=C2\SC(N)=NC2=O)cc(C(C)(C)C)c1O |  | 22.2 µM (active) |
| NCc1cccc(C2CCN(C(=O)c3ccc(C#Cc4ccccc4F)o3)CC2)c1 | inactive |  |
| NC(=O)c1nc(-c2cccc(-c3cc(F)ccc3OCC(F)(F)C(F)(F)F)c2)n[nH]1 | inactive |  |
| Cc1occc1C(=O)Nc1ccc(C(=O)N2CCC(F)(F)/C(=C\C(=O)N3CCC(N4CCCCC4)CC3)c3ccccc32)cc1 | inactive |  |
| COc1cc(C(=O)NC2CCN(C)CC2)ccc1Nc1ncc2c(n1)N(C1CCCC1)CC(F)(F)C(=O)N2C | inactive |  |
| CCCCCCCCCCCC[N+](C)(C)C |  | 82 µM (active) |
| Cc1ccc2oc(CN(Cc3ccccc3)C(=O)Nc3c(F)cc(F)cc3F)c(-c3ccc(Cl)cc3)c2c1 | inactive |  |
| CCCCCCCCCCCO | inactive |  |
| O=C(Nc1ccc(Cl)cc1)Nc1ccc(Cl)c(Cl)c1 | inactive |  |
| COCC(C)OCC(C)OCC(C)O (stereo unspecified) | inactive |  |
| CN(C[C@@H](CC[N+]12CCC(C3CCCCC3)(CC1)CC2)c1ccc(Cl)c(Cl)c1)C(=O)c1cc(C(F)(F)F)cc(C(F)(F)F)c1 | inactive |  |
| CCCCOC(=O)CC(CC(=O)OCCCC)(OC(C)=O)C(=O)OCCCC | inactive |  |
| O=C(O)c1ccccc1C(=O)OCc1ccccc1 | inactive |  |

| SMILES | outcome | AC50 |
| --- | --- | --- |
| CN1C(=O)CC[C@H]1c1cccnc1 | inactive |  |
| CC(=O)N1CCN(c2ccc(OC[C@H]3CO[C@](Cn4ccnc4)(c4ccc(Cl)cc4Cl)O3)cc2)CC1 |  | 12.3 µM (active) |
| CCCCOC(=O)c1ccc(O)cc1 | inactive |  |
| O=C1c2ccccc2C(=O)N1CCc1noc(-c2ccc(CN3CCCCCC3)s2)n1 | inactive |  |
| OC12N=C(c3ccccc3)SC1Cc1cc(Cl)ccc12 (stereo unspecified) | inactive |  |
| C[C@]12CC[C@@H]3c4ccc(O)cc4CC[C@H]3[C@@H]1CC[C@H]2O |  | 50 µM (active) |
| COc1cccc([C@H](O)C2CCN(CCc3ccc(F)cc3)CC2)c1OC | inactive |  |
| CN(C)c1ccc(C(=C2C=CC(=[N+](C)C)C=C2)c2ccc(N(C)C)cc2)cc1 | inactive |  |
| CN1C(=O)N(c2ccccc2Br)Cc2cnc(Nc3ccc4c(c3)OCC(CO)O4)nc21 (stereo unspecified) | inactive |  |
| Oc1ccc2ccccc2c1 | inactive |  |
| CCCCCCCC[Si](OCC)(OCC)OCC | inactive |  |
| Clc1cc(Cl)c2c(c1)N=C1CCCCCN1C2 | inactive |  |
| Clc1ccccc1C(c1ccccc1)(c1ccccc1)n1ccnc1 |  | 91.2 µM (active) |
| CC(C)(O)c1ccc(CNC(=O)c2cccnc2Oc2ccc3nonc3c2)cc1 | inactive |  |
| O=C1CCC(C2CCCCC2)CC1 | inactive |  |
| CC(C)(c1cc(Br)c(O)c(Br)c1)c1cc(Br)c(O)c(Br)c1 |  | 92.3 µM (active) |
| Cc1oc2c(NC(=O)c3c(Cl)cccc3Cl)cccc2c1C(C)(C)O | inactive |  |
| O=C(O)Cc1cc(I)c(Oc2ccc(O)c(I)c2)c(I)c1 |  | 82.7 µM (active) |
| CCCCCCCCN(C)CCCCCCCC | inactive |  |

What follows are molecules tested on Cyclin D1 (CCND1), CCND1 (gene 595) (assay: LTEA_HepaRG_CCND1: Life Technologies and Expression Analysis (LTEA) Assay for Cyclin D1 (CCND1) using HepaRG (AID 2283451;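 as to AC50: differentiated human HepaRG liver cells in serum-free induction medium; TaqMan qRT-PCR transcript level normalised to ACTB GAPDH and POLR2A housekeeping genes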)). Conditions: mRNA level, 48 h; actives raise or lower the signal.
Summary of the method: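 Expression of CCND1 was quantified by qRT-PCR on Fluidigm arrays using ACTB, GAPDH and POLR2A as reference genes. HepaRG cultures, plated 48 h beforehand, were dosed for 48 h at up to 100 uM (half-log, 8 points) in 0.5% DMSO.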

| SMILES | outcome | AC50 |
| --- | --- | --- |
| O=C(O)Cn1c(=O)n(Cc2ccc(Br)cc2F)c(=O)c2ccc(Cl)cc21 | inactive |  |
| O=c1c(-c2ccc(O)cc2)coc2cc(O)cc(O)c12 | inactive |  |
| Cc1c2ccccc2c(C)c2c1ccc1ccccc12 |  | 86.4 µM (active) |
| CCCCCCCCOC(=O)c1cc(O)c(O)c(O)c1 | inactive |  |
| O=CCCCC=O | inactive |  |
| Cc1cc2c(cc1C(F)(F)F)N(C(=O)Nc1ccc(Oc3cccnc3C)nc1)CC2 | inactive |  |
| CC(C)(C)c1cc(/C=C2\SC(N)=NC2=O)cc(C(C)(C)C)c1O |  | 39.3 µM (active) |
| NCc1cccc(C2CCN(C(=O)c3ccc(C#Cc4ccccc4F)o3)CC2)c1 | inactive |  |
| NC(=O)c1nc(-c2cccc(-c3cc(F)ccc3OCC(F)(F)C(F)(F)F)c2)n[nH]1 | inactive |  |
| Cc1occc1C(=O)Nc1ccc(C(=O)N2CCC(F)(F)/C(=C\C(=O)N3CCC(N4CCCCC4)CC3)c3ccccc32)cc1 |  | 39.9 µM (active) |
| COc1cc(C(=O)NC2CCN(C)CC2)ccc1Nc1ncc2c(n1)N(C1CCCC1)CC(F)(F)C(=O)N2C |  | 46.5 µM (active) |
| CCCCCCCCCCCC[N+](C)(C)C |  | 82.7 µM (active) |
| Cc1ccc2oc(CN(Cc3ccccc3)C(=O)Nc3c(F)cc(F)cc3F)c(-c3ccc(Cl)cc3)c2c1 | inactive |  |
| CCCCCCCCCCCO | inactive |  |
| O=C(Nc1ccc(Cl)cc1)Nc1ccc(Cl)c(Cl)c1 | inactive |  |
| COCC(C)OCC(C)OCC(C)O (stereo unspecified) | inactive |  |
| CN(C[C@@H](CC[N+]12CCC(C3CCCCC3)(CC1)CC2)c1ccc(Cl)c(Cl)c1)C(=O)c1cc(C(F)(F)F)cc(C(F)(F)F)c1 |  | 28.9 µM (active) |
| CCCCOC(=O)CC(CC(=O)OCCCC)(OC(C)=O)C(=O)OCCCC | inactive |  |
| O=C(O)c1ccccc1C(=O)OCc1ccccc1 | inactive |  |

| SMILES | outcome | AC50 |
| --- | --- | --- |
| CN1C(=O)CC[C@H]1c1cccnc1 | inactive |  |
| CC(=O)N1CCN(c2ccc(OC[C@H]3CO[C@](Cn4ccnc4)(c4ccc(Cl)cc4Cl)O3)cc2)CC1 |  | 91.1 µM (active) |
| CCCCOC(=O)c1ccc(O)cc1 | inactive |  |
| O=C1c2ccccc2C(=O)N1CCc1noc(-c2ccc(CN3CCCCCC3)s2)n1 | inactive |  |
| OC12N=C(c3ccccc3)SC1Cc1cc(Cl)ccc12 (stereo unspecified) |  | 9.92 µM (active) |
| C[C@]12CC[C@@H]3c4ccc(O)cc4CC[C@H]3[C@@H]1CC[C@H]2O | inactive |  |
| COc1cccc([C@H](O)C2CCN(CCc3ccc(F)cc3)CC2)c1OC | inactive |  |
| CN(C)c1ccc(C(=C2C=CC(=[N+](C)C)C=C2)c2ccc(N(C)C)cc2)cc1 |  | 37.1 µM (active) |
| CN1C(=O)N(c2ccccc2Br)Cc2cnc(Nc3ccc4c(c3)OCC(CO)O4)nc21 (stereo unspecified) |  | 50 µM (active) |
| Oc1ccc2ccccc2c1 | inactive |  |
| CCCCCCCC[Si](OCC)(OCC)OCC | inactive |  |
| Clc1cc(Cl)c2c(c1)N=C1CCCCCN1C2 | inactive |  |
| Clc1ccccc1C(c1ccccc1)(c1ccccc1)n1ccnc1 |  | 82.1 µM (active) |
| CC(C)(O)c1ccc(CNC(=O)c2cccnc2Oc2ccc3nonc3c2)cc1 | inactive |  |
| O=C1CCC(C2CCCCC2)CC1 | inactive |  |
| CC(C)(c1cc(Br)c(O)c(Br)c1)c1cc(Br)c(O)c(Br)c1 |  | 47.8 µM (active) |
| Cc1oc2c(NC(=O)c3c(Cl)cccc3Cl)cccc2c1C(C)(C)O | inactive |  |
| O=C(O)Cc1cc(I)c(Oc2ccc(O)c(I)c2)c(I)c1 |  | 87.5 µM (active) |
| CCCCCCCCN(C)CCCCCCCC | inactive |  |
